From PubChem BioAssay
Compounds with a hit are over-represented: about 1.6% of the library has one in this group of screens.
KCNQ2 pot: potentiators of rat KCNQ2 potassium channel. CHO-K1 KCNQ2, FluxOR thallium flux fluorescence; hits give high values. B-score at 10 µM. 0.54% of 310,000 active. AID 2239, 2010;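 active = fluorescence ratio B-score at least 3 SD of library B-scores, with initial fluorescence B-score within 3 of them, cut at about 5.3 in these data; same plate scores as AID 2156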;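 note: B-score of peak minus minimum over baseline fluorescence ratio after K+ and Tl+ stimulus; positive B-score means potentiation of KCNQ2 with more thallium influx and brighter signal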
KCNQ2 block: rat KCNQ2 potassium channel inhibitors, primary screen, cell-based, CHO-K1, FluxOR thallium flux, B-score; AID 2156, 2009; 20 min; hits give low values; B-score at 10 µM; 1.1% of 310,000 active; Potassium voltage-gated channel subfamily KQT member 2 (Rattus norvegicus), O88943;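 active = fluorescence ratio B-score at most minus 3 library SDs, with starting brightness B-score within 2 library SDs, cut at about -5.5 in these data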
Kir21 confirm: mouse Kir2.1 channel blockers, retest, confirmation, cell-based, FluxOR thallium flux, duplicate; Kir2.1-expressing cells, FluxOR thallium flux fluorescence; hits give low values; shares compounds with KCNQ2 pot; 41% of 2,300 active; Tl flux remaining, % of negative control (hits give low values), % at 10 µM;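 active = Primary-screen hit whose thallium flux fell at least 3 control SD below untreated wells in both duplicates, with normal baseline fluorescence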;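 note: 0% = blank wells without stimulus and 100% = stimulated no-compound controls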
HEK293 Tl flux: counter-screen for Kir2.1 inhibitors: effect in parental HEK293 cells | FluxOR thallium flux fluorescence; 0% = unstimulated blank wells | shares compounds with KCNQ2 pot | 19% of 2,300 active | AID 2105 | FluxOR signal as % of negative control (100 = no effect), % at 10 µM;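 active = dye signal at least 3 control SD above or below untreated wells in both duplicates, raw fluorescence within 3, either direction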;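 note: percent is based on the flux ratio of peak minus minimum fluorescence over baseline F0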
CHO-K1 ctr: nonspecific thallium flux increase in parental CHO-K1, confirmation, counter-screen for KCNQ2 potentiator project, cell-based, FluxOR thallium flux, duplicate; activity increase over 3SD of controls, % at 10 µM; shares compounds with KCNQ2 pot; AID 2282, 2010; parental CHO-K1 cells, FluxOR thallium flux fluorescence; zero = vehicle mean+3SD, 100% = vehicle-minus-blank window; 43% of 1,200 active;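 active = signal rise of at least 3 SD above the untreated control mean, in both duplicate wells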;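 note: counter screen of KCNQ2 potentiator hits so any rise reflects channel-independent effects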
KCNQ1 sel pot: human KCNQ1 channel potentiation off-target, confirmation, selectivity assay for KCNQ2 potentiator project, cell-based, CHO, FluxOR thallium flux; shares compounds with KCNQ2 pot; CHO KCNQ1 stable, FluxOR thallium flux fluorescence; beyond 3SD, as % of vehicle-control signal; activation over 3SD threshold, % at 10 µM; 28% of 1,200 active; AID 2283, 2010;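 active = fluorescence ratio rise of at least 3 SD of vehicle wells above their mean, in both replicate wells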;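 note: 0% = vehicle mean plus 3 SD and 100% = vehicle minus unstimulated blank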
Target sequence (P51787 whole entry, looked up): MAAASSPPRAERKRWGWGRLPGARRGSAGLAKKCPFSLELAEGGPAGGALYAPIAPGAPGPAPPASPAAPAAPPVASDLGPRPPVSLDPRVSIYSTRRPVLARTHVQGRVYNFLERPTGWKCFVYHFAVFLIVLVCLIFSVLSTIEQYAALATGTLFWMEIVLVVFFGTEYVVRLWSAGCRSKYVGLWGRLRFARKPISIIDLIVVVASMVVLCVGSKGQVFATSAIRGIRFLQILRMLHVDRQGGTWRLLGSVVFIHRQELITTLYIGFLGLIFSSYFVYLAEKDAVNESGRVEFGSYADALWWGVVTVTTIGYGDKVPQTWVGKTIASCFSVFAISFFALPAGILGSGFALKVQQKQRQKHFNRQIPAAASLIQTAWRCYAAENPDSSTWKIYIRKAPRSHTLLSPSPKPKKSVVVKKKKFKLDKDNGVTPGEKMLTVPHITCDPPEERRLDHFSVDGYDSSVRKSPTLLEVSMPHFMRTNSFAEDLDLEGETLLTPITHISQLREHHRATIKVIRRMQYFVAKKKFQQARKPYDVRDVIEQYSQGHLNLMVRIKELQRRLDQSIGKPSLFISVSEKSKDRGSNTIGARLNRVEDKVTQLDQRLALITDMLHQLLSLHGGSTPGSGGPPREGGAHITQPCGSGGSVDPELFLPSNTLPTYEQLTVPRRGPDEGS
KCNQ2 pot conf: rat KCNQ2 channel potentiators, confirmation, cell-based, CHO, FluxOR thallium flux, duplicate; shares compounds with KCNQ2 pot; CHO-KCNQ2 cells, FluxOR thallium flux fluorescence; potentiation, less the hit threshold, % at 10 µM; 68% of 1,200 active; AID 2287, 2010;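 active = fluorescence ratio rising 3 SD or more over the vehicle control mean in both replicates, plus primary screen hit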;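 note: peak minus minimum thallium fluorescence divided by baseline after K/Tl stimulus; 0% = vehicle mean plus 3 SD and 100% = vehicle minus unstimulated blank difference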
Kir2-1 sel: mouse Kir2.1 channel activation off-target, confirmation, selectivity assay for KCNQ2 potentiator project, cell-based, HEK293, FluxOR thallium flux; AID 2345, 2010; 2% of 1,200 active; activity over 3SD threshold, % at 10 µM; shares compounds with KCNQ2 pot; HEK293 Kir2.1, FluxOR thallium flux fluorescence;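 active = fluorescence ratio rise of at least 3 SD above the vehicle-control mean, seen in both replicates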;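 note: 0% = vehicle mean plus 3 SD and 100% = vehicle minus no-stimulus blank window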
KCNQ2 W236L MoA: potentiators of retigabine-insensitive KCNQ2 W236L, mechanism study for KCNQ2 potentiator project, cell-based, rat KCNQ2 W236L, CHO, automated patch clamp. shares compounds with KCNQ2 pot. AID 2558, 2010. current increase over 3SD of negative controls (%), hits give high values, % at 25 µM. 10% of 940 active. automated patch clamp current;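 active = current increase at least 3 SD of the untreated controls above them in both duplicate recordings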
Numbers without * were called inactive; i = inactive; nt = no result given.

SMILES	KCNQ2 pot	KCNQ2 block	Kir21 confirm	HEK293 Tl flux	others
CC(=O)Oc1ccc(N(C(C)=O)S(=O)(=O)c2ccc(C)c([N+](=O)[O-])c2)cc1	1.2	i	nt	nt
CC1CCN(CCCNC(=O)c2ccc(CSCc3cccc(Cl)c3)o2)CC1	nt	i	37%*	i
O=C(CNS(=O)(=O)c1c(F)cc(F)cc1Br)OCC(=O)N1CCCC1=O	0.31	i	nt	nt
Oc1ccccc1CN1CCN(C(O)(c2ccccc2)c2ccccc2)CC1	nt	i	66%*	i
CC(C)OC(=O)c1cc2c(ccn2C)n1CC(=O)N1CCC(Cc2ccccc2)CC1	9.9*	i	i	i	CHO-K1 ctr=40*;KCNQ1 sel pot=70*;KCNQ2 pot conf=7.1*;Kir2-1 sel=-20;KCNQ2 W236L MoA=i
C=CCN(CC=C)C(=S)NC(=O)c1ccc(OC)c(Br)c1	7.2*	i	i	336%*	CHO-K1 ctr=1.9*;KCNQ1 sel pot=20*;KCNQ2 pot conf=20*;Kir2-1 sel=-25;KCNQ2 W236L MoA=i
CCOc1ccc(C(=O)Nc2cccc(C(=O)O)c2)cc1Cl	1.1	i	nt	nt
COc1ccc(CN2CCN(CCc3ccccc3)C(CCO)C2)c(O)c1 (configuration not stated)	0.2	i	nt	nt
CCOC(=O)COn1c(=O)c(-c2ccccc2)[n+]([O-])c2ccccc21	nt	i	nt	nt
CC(C)c1nc2n[nH]c(N)c2c2c1CCCC2	2.2	i	40%*	i
CC(C)N(c1ccccc1)c1ccc(NC(=O)COC(=O)CCN2C(=O)c3cccc([N+](=O)[O-])c3C2=O)cc1	nt	i	nt	nt
CCCCc1nc(SCC(=O)N2CCOCC2)c2c(=O)n(C)c(=O)n(C)c2n1	5.4*	i	i	i	CHO-K1 ctr=-4;KCNQ1 sel pot=57*;KCNQ2 pot conf=9.8*;Kir2-1 sel=-28;KCNQ2 W236L MoA=i
COCCn1c(N)c(N(Cc2ccccc2)C(=O)COc2ccc(F)cc2Cl)c(=O)[nH]c1=O	nt	i	nt	nt
Cc1ccc(C(C)C)c(OCCN)c1	0.89	i	nt	nt
CCCN(CCC)S(=O)(=O)c1ccc(Cl)c(OC)c1	nt	i	55%*	i
Cc1ccccc1Nc1cccc2nonc12	nt	i	nt	nt
CCn1c(-c2cc(-c3cc(OC)ccc3OC)nc3ccccc23)n[nH]c1=S	nt	i	nt	nt
COc1ccc(Nc2nc(N3CCCC3)c3ccccc3n2)cc1	0.61	i	21%*	i
O=C(NCc1ccccc1)c1ccc(NC(=O)C2CCCO2)cc1 (configuration not stated)	nt	i	nt	nt
CCOCCCNC(=O)c1cc2c(-c3ccc(Cl)cc3)nn(C)c2s1	0.84	i	nt	nt
Cc1ccc(O)c(O)c1	nt	i	nt	nt
COc1ccc(C(CNC(=O)COc2ccccc2C)N2CCCC2)cc1 (configuration not stated)	nt	i	nt	nt
CCC1=NN(C(=O)c2ccccc2O)C(O)(c2ccccc2)C1 (configuration not stated)	11*	i	i	148%*	CHO-K1 ctr=-13;KCNQ1 sel pot=-10;KCNQ2 pot conf=14*;Kir2-1 sel=-37;KCNQ2 W236L MoA=i
Cc1ccc(NC(=O)c2cc(C(C)(C)C)nn2Cc2ccccc2)cc1	nt	i	nt	nt
COc1ccc(-c2cc(C(F)(F)F)nc(N3CCN(c4ccc(F)cc4)CC3)n2)cc1OC	0.7	i	nt	nt
SMILES	KCNQ2 pot	KCNQ2 block	Kir21 confirm	HEK293 Tl flux	others
COc1ccc(CNC(=O)CN2C(=O)CC(c3ccccc3)=Nc3ccccc32)cc1	nt	i	nt	nt
CCOC(=O)c1sc(=S)n(-c2ccccc2)c1NC(C)=O	7.5*	i	nt	nt	CHO-K1 ctr=35*;KCNQ1 sel pot=3.6*;KCNQ2 pot conf=7.8*;Kir2-1 sel=-61;KCNQ2 W236L MoA=i
COC(=O)c1ccc(OCCN2CCCCCC2)cc1	nt	i	nt	nt
CCN(CC(=O)Nc1cccc(C(C)=O)c1)S(=O)(=O)c1ccc(C)cc1	nt	i	nt	nt
Cc1cccc(NC(=O)C2CC2c2ccccc2)c1C (configuration not stated)	18*	i	i	i	CHO-K1 ctr=-6;KCNQ1 sel pot=-11;KCNQ2 pot conf=47*;Kir2-1 sel=-23;KCNQ2 W236L MoA=i
Cc1ccc(-n2nnnc2C(Cl)c2nnnn2-c2ccc(C)cc2)cc1	nt	i	39%*	i
CCC(=O)Nc1ccccc1Nc1cc(C#N)c(C#N)cc1[N+](=O)[O-]	0.09	i	nt	nt
COc1ccc(OC)c(C(C)NC(=O)Nc2ccccc2)c1 (configuration not stated)	9.6*	i	nt	nt	CHO-K1 ctr=-9;KCNQ1 sel pot=-12;KCNQ2 pot conf=33*;Kir2-1 sel=-64;KCNQ2 W236L MoA=i
CCn1c(=S)[nH]c2sc3c(c2c1=O)CCCC3	16*	i	i	393%*	CHO-K1 ctr=40*;KCNQ1 sel pot=-16;KCNQ2 pot conf=60*;Kir2-1 sel=-4;KCNQ2 W236L MoA=i
Fc1ccc(NCc2nnc(SCc3nnc(-c4ccccc4)o3)n2CC2CCCO2)cc1 (configuration not stated)	1.3	i	nt	nt
O=C(COc1c(Br)cc(Br)cc1Br)N/N=C/c1ccco1	6.3*	i	i	i	CHO-K1 ctr=-3;KCNQ1 sel pot=-8;KCNQ2 pot conf=-4;Kir2-1 sel=-20
Cc1ccccc1C(=O)c1cccn1CC(=O)NC1CCCC(C)C1C (configuration not stated)	nt	i	nt	nt
Cc1ccccc1NS(=O)(=O)c1csc(C(N)=O)c1	0.2	i	nt	nt
CCc1ccc(-c2nc(NC(=S)NC(=O)c3cccs3)sc2C)cc1	1.7	i	nt	nt
CCCCCOc1ccc(CSC(=N)N)cc1[N+](=O)[O-]	nt	i	29%*	i
Cc1ncc([N+](=O)[O-])n1CC(=O)Nc1cccc(C(F)(F)F)c1	nt	i	nt	nt
COc1cccc(C(=O)NC2CCCN(C3Cc4ccccc4C3)C2)c1OC (configuration not stated)	nt	i	nt	nt
Cc1ccc(C(c2nnnn2CCc2ccccc2)N2CCSCC2)cc1 (configuration not stated)	0.78	i	nt	nt
O=C(Nc1ccc(Cl)cc1)C(Cl)C(=O)c1ccccc1 (configuration not stated)	0.25	i	70%*	i
